Data as given in PubChem BioAssay AID1159580 (chemical genetic matrix, 2015).
Out of some 5,500 compounds screened, about 2,000 (36%) were called active. About 18% were inconclusive and are not listed. Cut-off read from the data, not from the text of the source: active = normalized growth mostly below about 0.91 (no sharp cut-off); inconclusive = no clear call, values can overlap the other calls; inactive = mostly above about 0.92. This is one part of the list.

Test: chemical genetic growth profiling, strain panel (AID 1159580);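 note: tested at 20 µM; growth read once vehicle control cultures reached saturation at 30 °C; 1 = growth at the plate median or of vehicle wells; lower values mean less growth of the strain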
Settings: S. cerevisiae deletion strains, growth OD

Measured: normalized growth

COC(=O)c1c(C)cc(O)cc1O
inactive: locus YAL021C, strain ccr4, hits give low values 1.02 | locus YAL026C, strain drs2, hits give low values 1 | locus YAL030W, strain snc1, hits give low values 1 | locus YBL061C, strain skt5, hits give low values 1.02 | locus YBR009C, strain hhf1, hits give low values 1 | locus YBR023C, strain chs3, hits give low values 1.01 | locus YBR171W, strain sec66, hits give low values 1 | locus YBR231C, strain swc5, hits give low values 1.01 | locus YBR279W, strain paf1, hits give low values 1.02 | locus YCL011C, strain gbp2, hits give low values 1.01 | locus YCL016C, strain dcc1, hits give low values 1.01 | locus YCL061C, strain MRC1, hits give low values 1.01 | locus YCL069W, strain vba3, hits give low values 0.999 | locus YCR088W, strain abp1, hits give low values 0.994 | locus YDL005C, strain med2, hits give low values 1.01 | locus YDL040C, strain nat1, hits give low values 1 | locus YDR001C, strain nth1, hits give low values 0.998 | locus YDR069C, strain doa4, hits give low values 1.01 | locus YDR137W, strain rgp1, hits give low values 1 | locus YDR159W, strain sac3, hits give low values 1.02 | locus YDR195W, strain ref2 1.05 | locus YDR297W, strain sur2, hits give low values 1.01 | locus YDR334W, strain swr1, hits give low values 1.01 | locus YDR335W, strain msn5, hits give low values 1.01 | locus YDR392W, strain spt3, hits give low values 0.978 | locus YEL003W, strain gim4, hits give low values 1.01 | locus YEL037C, strain rad23, hits give low values 1.01 | locus YEL061C, strain CIN8 (second series), hits give low values 1.01 | locus YER015W, strain faa2, hits give low values 1 | locus YER016W, strain bim1, hits give low values 1.01 | locus YER111C, strain swi4, hits give low values 1.03 | locus YER155C, strain BEM2 (second series), hits give low values 0.995 | locus YFR010W, strain ubp6, hits give low values 1.02 | locus YGL167C, strain pmr1, hits give low values 1.01 | locus YGL173C, strain kem1, hits give low values 1.02 | locus YGL227W, strain vid30, hits give low values 1 | locus YGL240W, strain doc1, hits give low values 1 | locus YGL253W, strain hxk2, hits give low values 1.01 | locus YHR013C, strain ard1, hits give low values 1.03 | locus YHR027C, strain rpn1, hits give low values 1.02 | locus YHR030C, strain SLT2, hits give low values 0.994 | locus YHR079C, strain IRE1, hits give low values 0.996 | locus YHR142W, strain chs7, hits give low values 1 | locus YJL092W, strain hpr5, hits give low values 0.998 | locus YJL095W, strain BCK1 (second series), hits give low values 1 | locus YJL095W, strain BCK1, hits give low values 0.984 | locus YJL115W, strain asf1, hits give low values 1.01 | locus YJL129C, strain trk1, hits give low values 1 | locus YJL154C, strain vps35, hits give low values 1.01 | locus YJL164C, strain tpk1, hits give low values 1.01 | locus YJL166W, strain qcr8, hits give low values 0.998 | locus YJL187C, strain SWE1, hits give low values 1.01 | locus YJR066W, strain TOR1, hits give low values 0.948 | locus YKL160W, strain elf1, hits give low values 1 | locus YKR026C, strain gcn3, hits give low values 1 | locus YKR091W, strain srl3, hits give low values 1.01 | locus YLL001W, strain dnm1, hits give low values 1.02 | locus YLL026W, hits give low values 0.996 | locus YLL041C, strain sdh2, hits give low values 1.01 | locus YLR027C, strain aat2, hits give low values 1.01 | locus YLR113W, strain HOG1, hits give low values 1.03 | locus YLR221C, strain rsa3, hits give low values 0.999 | locus YLR258W, strain gsy2, hits give low values 1.01 | locus YLR262C, strain YPT6 (second series), hits give low values 0.985 | locus YLR320W, strain mms22, hits give low values 1.01 | locus YLR342W, strain FKS1, hits give low values 1.01 | locus YLR357W, strain rsc2, hits give low values 1.03 | locus YLR370C, strain arc18, hits give low values 0.992 | locus YLR384C, strain iki3, hits give low values 1.01 | locus YML120C, strain ndi1, hits give low values 0.993 | locus YMR058W, strain fet3, hits give low values 1.01 | locus YMR125W, strain sto1, hits give low values 1.02 | locus YMR129W, hits give low values 1.01 | locus YMR205C, strain PFK2, hits give low values 1.01 | locus YMR231W, strain pep5, hits give low values 1.01 | locus YNL071W, strain lat1, hits give low values 0.987 | locus YNL183C, strain NPR1, hits give low values 0.917 | locus YNL209W, strain ssb2, hits give low values 1.01 | locus YNL248C, strain rpa49, hits give low values 1.01 | locus YNL322C, strain KRE1 (second series), hits give low values 1 | locus YNR049C, strain mso1, hits give low values 1 | locus YOR001W, strain rrp6, hits give low values 1 | locus YOR070C, strain gyp1, hits give low values 1 | locus YOR080W, strain dia2, hits give low values 1.01 | locus YOR083W, strain WHI5, hits give low values 1.01 | locus YOR106W, strain vam3, hits give low values 0.999 | locus YOR231W, strain MKK1, hits give low values 0.987 | locus YOR265W, strain rbl2, hits give low values 0.999 | locus YOR270C, strain vph1, hits give low values 0.961 | locus YOR290C, strain snf2, hits give low values 1.01 | locus YPL051W, strain arl3, hits give low values 1 | locus YPL078C, strain atp4, hits give low values 0.999 | locus YPL106C, strain sse1, hits give low values 0.982 | locus YPL240C, strain hsp82, hits give low values 0.996 | locus YPL256C, strain CLN2, hits give low values 1.01
